The nature of assay [1]: Nuclear factor erythroid 2-related factor 2/antioxidant responsive element (Nrf2/ARE) small molecule agonists: qHTS cell viability counter screen in human keratinocytes (AID 1919968; active = well fitted curve in the direction sought with a large enough effect in the repeat runs; an effect the other way counts as inactive or inconclusive; also: nearly all actives have a fitted effect of over 55% in size). An outline of the steps: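 Parallel cytotoxicity read: KeratinoSens HaCaT cells, compound treatment 23 h, viability by CellTiter-Fluor fluorescence 1 h post-reagent.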
A general note: Quantitative high-throughput screening tests each substance at several concentrations.

Assay [2] in a line: Nuclear factor erythroid 2-related factor 2/antioxidant responsive element (Nrf2/ARE) small molecule agonists: luciferase reporter gene qHTS assay in human keratinocytes (AID 1919969). Also: nearly all actives have a fitted effect of over 35% in size. A general note: A reporter such as luciferase makes a cellular process visible.
The target of assay [3] is Gonadotropin-releasing hormone receptor (Homo sapiens) (UniProt P30968). In words: Human gonadotropin-releasing hormone receptor (GnRHR) small molecule agonists, calcium flux assay in GnRHR-HEK293 cells (AID 1920063). Also: nearly all actives have a fitted effect of over 35% in size. In a few lines: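 Calcium flux, agonist mode, human GnRHR stably integrated in HEK293; dye 1 h at 37 C before compound; Ex/Em=480/540 kinetic read, 3 min; 15 concentrations, triplicate.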
Chain of Gonadotropin-releasing hormone receptor (Homo sapiens) (P30968 whole entry, looked up): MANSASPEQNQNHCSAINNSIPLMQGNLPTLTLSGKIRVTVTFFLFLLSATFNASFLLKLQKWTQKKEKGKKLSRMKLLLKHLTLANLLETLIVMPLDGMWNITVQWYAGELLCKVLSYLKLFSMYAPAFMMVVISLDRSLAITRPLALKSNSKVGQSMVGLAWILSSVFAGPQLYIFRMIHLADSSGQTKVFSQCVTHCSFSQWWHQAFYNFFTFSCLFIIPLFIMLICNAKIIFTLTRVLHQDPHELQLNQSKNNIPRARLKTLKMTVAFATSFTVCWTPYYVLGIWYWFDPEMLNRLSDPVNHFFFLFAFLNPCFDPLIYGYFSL
A general note: A change in cytosolic calcium serves as a functional read-out for many receptors and channels.

Assay [4] has as its target KiSS-1 receptor (Homo sapiens) (UniProt Q969F8). The assay can be described thus: Human kisspeptin (KISS1R) small molecule agonists, calcium flux assay in KISS1R-HEK293 cells (AID 1920064; active = well fitted curve in the direction sought with a large enough effect in the repeat runs; an effect the other way counts as inactive or inconclusive). In a few lines: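 Triplicate 15-concentration series were applied to dye-loaded human KISS1R HEK293 cells, and agonist-evoked calcium fluorescence was captured for 3 min.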
A short description of assay [5]: G protein-coupled receptor (GPCR) small molecule agonists, calcium flux assay: HEK293 wild type cell line counter screen (AID 1920065). In a few lines:
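Non-specific calcium responders were flagged by adding DMSO-dissolved compounds to dye-loaded cells and reading 480/540 nm fluorescence each second for 3 min; ATP served as positive control.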

Assay [6] is described as follows: p53 small molecule agonists, cell-based qHTS assay with human liver microsomes (AID 1963577).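 Also: p53 response element beta-lactamase reporter cells with liver microsomes plus NADPH.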 An outline of the steps:
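In this qHTS, p53 response-element beta-lactamase cells receive test compound together with a microsome/NADPH activating system (0.5 mg/mL final each) and are incubated 16 h at 37 C before LiveBLAzer fluorescence detection.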

Assay [7] can be described thus: p53 small molecule agonists, cell-based qHTS assay with rat liver microsomes (AID 1963578). In a few lines:
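Agonist mode in p53RE-bla reporter cells, with compounds co-incubated 16 h at 37 C alongside 0.5 mg/mL rat liver microsomes and 0.5 mg/mL NADPH (final), followed by a 2 h LiveBLAzer detection step.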

Assay [8] can be described thus: p53 small molecule agonists, cell-based qHTS assay with human liver microsomes: qHTS cell viability counter screen (AID 1963579). Also: nearly all actives have a fitted effect of over 45% in size. An outline of the steps: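 Metabolically activated exposure: compounds, human liver microsomes and NADPH (0.5 mg/mL final apiece) were added to p53RE-bla cells seeded 5 h earlier, left 16 h at 37 C, and then assessed for viability by CellTiter-Glo luminescence.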

A short description of assay [9]: p53 small molecule agonists, cell-based qHTS assay with rat liver microsomes: qHTS cell viability counter screen (AID 1963580). Also: nearly all actives have a fitted effect of over 45% in size. In a few lines:
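Rat liver microsome (0.5 mg/mL final) and NADPH (0.5 mg/mL final) co-incubation with compounds for 16 h at 37 C on HCT-116 p53RE-bla cells; cytotoxicity taken from intracellular ATP luminescence.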

A short description of assay [10]: p53 small molecule agonists, cell-based qHTS assay: qHTS cell viability counter screen (AID 1963581). Also: nearly all actives have a fitted effect of over 45% in size. An outline of the steps: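 Multiplexed with the reporter read, a CellTiter-Glo step (30 min, room temperature) gauges ATP-based viability of HCT-116 p53RE-bla cells after 16 h compound incubation at 37 C.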
Assay [11] is described as follows: p53 small molecule agonists, cell-based qHTS assay (AID 1963582; active = well fitted activation curve with a large enough effect in the signal ratio in the repeat runs, not every such curve was filed as active; the % refers to the signal ratio). In a few lines:
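Beta-lactamase reporter cells (p53RE-bla) treated with compounds for 16 h at 37 C; FRET substrate, 2 h, room temperature; fluorescence intensity.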

Assay [12] concerns the target 5-hydroxytryptamine receptor 2A (Homo sapiens) (UniProt P28223). The assay can be described thus: 5-hydroxytryptamine receptor 2A (HTR2A) small molecule antagonists, cell-based qHTS assay (AID 1963586). Also: nearly all actives have a fitted effect of over 45% in size. In a few lines: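 CHO cells stably expressing human HTR2A were plated for 18 h at 37 C, then loaded with calcium dye for 1 h. Compounds were preincubated 5 min at room temperature before DOI (4 nM solution) was added. Kinetic fluorescence was read for 3 min.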

Assay [13] has the same target. In words: 5-hydroxytryptamine receptor 2A (HTR2A) small molecule agonists, cell-based qHTS assay (AID 1963587). Also: nearly all actives have a fitted effect of over 30% in size. Also: potency is read from the fitted curve at half-maximal effect. In a few lines: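 Kinetic calcium-flux fluorescence (2 min, 1 sec intervals) after compound addition in agonist mode. HTR2A-CHO cells were cultured 18 h, then dye-loaded 1 h at 37 C.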
Assay [14] can be described thus: cAMP Responsive Elements (CRE) small molecule agonists, cell-based qHTS assay (AID 1963590). In a few lines:
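Quantitative HTS for CRE agonists: HEK 293T CRE-bla cells, overnight plating, 3 h compound incubation at 37 C/5% CO2, then 2 h room-temperature LiveBLAzer B/G FRET substrate loading.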

Assay [15] can be described thus: cAMP Responsive Elements (CRE) small molecule antagonists, cell-based qHTS assay (AID 1963591; active = well fitted inhibition curve with a large enough effect in the signal ratio in the repeat runs, not every such curve was filed as active; the % refers to the signal ratio). An outline of the steps: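 Fluorescence intensity from cleaved LiveBLAzer B/G substrate (2 h, room temperature) quantified CRE-bla activity in HEK 293T cells exposed 3 h to compound with 0.25 uM final NKH477.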
In assay [16] the target is D(2) dopamine receptor (Homo sapiens) (UniProt P14416). In words: Dopamine D2 receptor (DRD2) small molecule agonists, cell-based qHTS assay (AID 1963594). Also: nearly all actives have a fitted effect of over 35% in size. An outline of the steps:
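cAMP accumulation in DRD2-HEK293 cells measured by HTRF after 1 h detection; compounds added 10 min before NKH477 (200nM […]) forskolin-analogue stimulation, 30 min at room temperature, with Ro20-1724 present at 0.1 mM final.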

The target is the same in assay [17]. In words: Dopamine D2 receptor (DRD2) small molecule antagonists, cell-based qHTS assay (AID 1963595; active = well fitted inhibition curve with a large enough effect in the signal ratio in the repeat runs, with a control signal flat; the % refers to the signal ratio). In a few lines:
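Readout: HTRF cAMP, cAMP-d2 competing with cellular cAMP for anti-cAMP cryptate, read after 1 h. Cells: DRD2-HEK293. Conditions: 0.1 mM Ro20-1724, 12 nM quinpirole, 200 nM NKH477, 30 min RT.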

For assay [18], the target named is Muscarinic acetylcholine receptor M1 (Homo sapiens) (UniProt P11229). The assay can be described thus: Cholinergic receptor muscarinic 1 (CHRM1) small molecule agonists, cell-based qHTS assay (AID 1963589). Also: nearly all actives have a fitted effect of over 35% in size. An outline of the steps:
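qHTS, 15-point titration, 3 independent runs: compounds pin-transferred onto dye-loaded CHRM1-CHO cells (human M1), calcium fluorescence followed every second to detect agonism.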

Assay [19] concerns the target Beta-2 adrenergic receptor (Homo sapiens) (UniProt P07550). The assay can be described thus: Adrenergic beta2 receptor (ADRB2) small molecule antagonists, cell-based qHTS assay (AID 1963592). Also: series mostly up to about 92 µM; nearly all actives have a fitted effect of over 50% in size. An outline of the steps:
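Assay format: CHO-ADRB2 cells, 18-20hr seeding at 37C/5% CO2, then compound plus 1nM isoproterenol agonist mix for 0.5hr RT. Homogeneous time-resolved fluorescence cAMP detection after 1hr, expressed as 665/615 nm ratio.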

Assay [20] deals with Muscarinic acetylcholine receptor M1 (Homo sapiens) (UniProt P11229). In words: Cholinergic receptor muscarinic 1 (CHRM1) small molecule antagonists, cell-based qHTS assay (AID 1963588). Also: nearly all actives have a fitted effect of over 40% in size. An outline of the steps: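 Compounds were tested at 15 concentrations in three independent runs. Dye-loaded CHRM1-CHO cells were exposed 5 min at room temperature before stimulation by acetylcholine added at 50nM. Intracellular calcium was read kinetically on FDSS for 3 min.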
Chain of Muscarinic acetylcholine receptor M1 (Homo sapiens) (P11229 whole entry, looked up): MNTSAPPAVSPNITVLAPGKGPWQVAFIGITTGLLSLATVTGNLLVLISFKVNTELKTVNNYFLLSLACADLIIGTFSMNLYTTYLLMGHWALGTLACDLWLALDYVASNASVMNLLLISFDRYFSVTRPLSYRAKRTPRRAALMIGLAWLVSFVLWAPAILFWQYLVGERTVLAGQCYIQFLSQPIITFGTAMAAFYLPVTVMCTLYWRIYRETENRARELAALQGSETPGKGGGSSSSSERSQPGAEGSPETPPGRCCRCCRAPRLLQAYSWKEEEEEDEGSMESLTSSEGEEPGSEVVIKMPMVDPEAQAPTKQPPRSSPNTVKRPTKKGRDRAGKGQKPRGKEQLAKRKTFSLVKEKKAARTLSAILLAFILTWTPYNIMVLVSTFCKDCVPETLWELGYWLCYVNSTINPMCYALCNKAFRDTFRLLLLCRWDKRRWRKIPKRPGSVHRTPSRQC

Several values for one entry are separate records, joined by “and”; a condition that tells them apart may be missing. Identical values can stand only once. Results filed as inconclusive are left out. Where a structure was tested more than once in an assay, its records may differ in their call. Activity calls are given as the source filed them. Unless noted, calls follow the shape of the full dose curve.

Chain of Beta-2 adrenergic receptor (Homo sapiens) (P07550 whole entry, looked up): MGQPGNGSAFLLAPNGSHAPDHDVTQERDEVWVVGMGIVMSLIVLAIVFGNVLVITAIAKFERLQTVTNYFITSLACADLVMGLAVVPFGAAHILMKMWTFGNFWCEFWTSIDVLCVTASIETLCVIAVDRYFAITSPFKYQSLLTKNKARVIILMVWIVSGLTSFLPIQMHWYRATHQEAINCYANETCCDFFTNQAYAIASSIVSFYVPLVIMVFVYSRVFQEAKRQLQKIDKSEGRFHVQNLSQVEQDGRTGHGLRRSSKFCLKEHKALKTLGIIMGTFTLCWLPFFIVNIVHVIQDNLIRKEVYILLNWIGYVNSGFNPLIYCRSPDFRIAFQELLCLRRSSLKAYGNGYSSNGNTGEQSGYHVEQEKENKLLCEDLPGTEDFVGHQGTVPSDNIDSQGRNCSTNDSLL
Chain of D(2) dopamine receptor (Homo sapiens) (P14416 whole entry, looked up): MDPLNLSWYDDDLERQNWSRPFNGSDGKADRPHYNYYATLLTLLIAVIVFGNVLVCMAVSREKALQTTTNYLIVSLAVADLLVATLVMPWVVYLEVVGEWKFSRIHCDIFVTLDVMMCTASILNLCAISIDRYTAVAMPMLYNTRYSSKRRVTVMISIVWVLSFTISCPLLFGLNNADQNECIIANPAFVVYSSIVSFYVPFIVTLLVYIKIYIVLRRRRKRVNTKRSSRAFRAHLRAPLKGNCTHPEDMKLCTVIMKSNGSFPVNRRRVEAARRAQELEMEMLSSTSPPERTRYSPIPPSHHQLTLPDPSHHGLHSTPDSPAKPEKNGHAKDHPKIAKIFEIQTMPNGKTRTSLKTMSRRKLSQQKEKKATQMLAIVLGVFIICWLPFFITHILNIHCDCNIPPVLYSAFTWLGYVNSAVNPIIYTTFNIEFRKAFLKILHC
Chain of KiSS-1 receptor (Homo sapiens) (Q969F8 whole entry, looked up): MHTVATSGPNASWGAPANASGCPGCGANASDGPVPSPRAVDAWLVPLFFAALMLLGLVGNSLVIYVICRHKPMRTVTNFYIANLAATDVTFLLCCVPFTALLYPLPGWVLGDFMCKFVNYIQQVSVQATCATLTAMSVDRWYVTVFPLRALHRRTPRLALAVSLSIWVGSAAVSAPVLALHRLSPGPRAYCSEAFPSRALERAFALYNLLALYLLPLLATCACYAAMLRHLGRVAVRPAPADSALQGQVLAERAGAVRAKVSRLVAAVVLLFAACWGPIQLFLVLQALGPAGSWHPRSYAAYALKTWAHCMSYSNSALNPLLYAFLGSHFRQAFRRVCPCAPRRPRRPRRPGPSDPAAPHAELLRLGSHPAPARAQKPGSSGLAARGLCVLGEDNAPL
Chain of 5-hydroxytryptamine receptor 2A (Homo sapiens) (P28223 whole entry, looked up): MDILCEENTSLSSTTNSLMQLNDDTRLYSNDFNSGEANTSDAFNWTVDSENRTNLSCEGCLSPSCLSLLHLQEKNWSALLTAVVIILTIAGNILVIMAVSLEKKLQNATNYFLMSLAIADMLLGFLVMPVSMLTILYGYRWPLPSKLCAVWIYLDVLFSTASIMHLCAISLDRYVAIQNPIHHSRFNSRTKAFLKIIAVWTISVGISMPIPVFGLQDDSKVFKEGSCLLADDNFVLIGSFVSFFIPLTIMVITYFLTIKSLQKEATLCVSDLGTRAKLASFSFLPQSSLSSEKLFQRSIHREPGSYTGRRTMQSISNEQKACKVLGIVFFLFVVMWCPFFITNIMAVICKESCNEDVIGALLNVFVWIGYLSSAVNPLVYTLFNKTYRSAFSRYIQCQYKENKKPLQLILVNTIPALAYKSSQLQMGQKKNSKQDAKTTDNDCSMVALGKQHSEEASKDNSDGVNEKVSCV

Consider `CO[Si](CCCOCC1CO1)(OC)OC` (centres undefined), for which the Potency entry in assay [1], in [2], in assay [3], in assay [4], in assay [5] and in [6] was “inactive” each time. The Potency result in [7], in [8], in assay [9], in [10], in [11] and in assay [12] was “inactive” in each case. Also, the Potency entry in assay [13], in assay [14], in assay [15], in assay [16] and in [17] was “inactive” in each case.
On to `Cc1ccc(C(C)(C)C)cc1`, for which the Potency result in [1], in assay [2], in assay [3], in assay [4], in assay [5] and in assay [6] was “inactive” throughout. Further, the Potency entry in [7], in assay [8], in assay [9], in assay [10], in assay [11] and in assay [12] was “inactive” each time. Besides, the Potency result in [13], in assay [18], in assay [14], in assay [15], in assay [16] and in assay [17] was “inactive” in each case.
As to `Cc1ccc(C(C)c2ccc(C)c(C)c2)cc1C`, the Potency entry in [1], in assay [2], in assay [3], in [4], in assay [5] and in assay [6] was “inactive” in each case. In addition, the Potency entry in assay [7], in assay [8], in assay [9], in assay [10], in assay [11] and in assay [12] was “inactive” in each case. The Potency entry in assay [13], in assay [18], in [15], in assay [19], in assay [16] and in [17] was “inactive” each time.
For `O=S(=O)(O)c1cccc2c(S(=O)(=O)O)cccc12`, the Potency result in assay [1], in assay [2], in [3], in [4], in assay [5] and in assay [6] was “inactive” throughout. Further, the Potency result in assay [7], in assay [8], in [9], in assay [10], in [11] and in assay [12] was “inactive” in each case. The Potency entry in [20], in assay [18], in assay [14], in assay [15], in assay [19] and in assay [16] was “inactive” each time. Besides, the Potency result in [17] is “inactive”.
As for `CC(=O)Nc1ccc(C)cc1`, the Potency result in assay [1], in assay [2], in [3], in [4], in assay [5] and in assay [6] was “inactive” in each case. For the same molecule, the Potency entry in [7], in [8], in assay [9], in [10], in [11] and in assay [12] was “inactive” throughout. Besides, the Potency entry in assay [13], in assay [18], in [14], in assay [15], in assay [19] and in assay [16] was “inactive” each time. Also, in assay [17], the Potency entry was “inactive”.
In the case of `OCC#CCO`, the Potency result in [1], in [2], in assay [3], in [4], in [5] and in assay [6] was “inactive” each time. Besides, the Potency result in assay [7], in [8], in [9], in [10], in [11] and in assay [12] was “inactive” each time. Further, the Potency result in assay [13], in assay [18], in assay [14], in assay [19], in assay [16] and in assay [17] was “inactive” in each case.
On to `CCOc1c(N2CCOCC2)cnn(C)c1=O`, for which the Potency entry in assay [1], in assay [2], in [3], in assay [4], in assay [5] and in assay [6] was “inactive” each time. Also, the Potency result in [7], in assay [8], in assay [9], in assay [10], in assay [11] and in assay [12] was “inactive” in each case. Also, the Potency result in assay [13], in assay [18], in assay [14], in assay [15], in [19] and in assay [17] was “inactive” each time.
For the molecule `NCCc1ccc(O)c(O)c1`, the Potency result in assay [1], in [2], in assay [3], in assay [4], in assay [5] and in assay [6] was “inactive” in each case. In addition, the Potency result in [7], in [8], in assay [9], in assay [10], in assay [11] and in [12] was “inactive” throughout. Moreover, the Potency entry in assay [18], in assay [14], in [15], in [19] and in assay [17] was “inactive” each time. The Potency entry in assay [13] is “inactive and 6.01 µM (active)”.
On to `CC(=O)CCC(C)C`, for which the Potency entry in assay [1], in assay [2], in assay [3], in assay [4], in assay [5] and in assay [6] was “inactive” throughout. Also, the Potency entry in assay [7], in assay [8], in assay [9], in assay [10], in [11] and in assay [12] was “inactive” throughout. The Potency result in [20], in assay [18], in assay [14], in assay [15], in assay [19] and in [16] was “inactive” each time. Also, the Potency result in assay [17] was “inactive”.
